Data taken from ChEMBL document CHEMBL4513141, “CO-ADD screening of NIH (USA) - Clinical Collection” (2021).
Entries with a potency or affinity are not part of this list.

What was measured:
[1] = test system: Klebsiella pneumoniae; conditions: Concentration 20 uM; ASSAY_TEST Inhibition of Bacterial Growth; detection method Absorption (OD600); MEDIA CAMHB; plate type 384well; NBS; CORNING #3640; time 18 hr
[2] = test system: Candida albicans; conditions: 20 µM
[3] = test system: Cryptococcus neoformans; conditions: Concentration 20 uM; ASSAY_TEST Inhibition of Fungal Growth; detection method Resazurin; Absorption (OD600-OD570); plate type 384well; NBS; CORNING #3640

**Q.** For `CS(=O)(=O)O.Cc1c(O)cccc1C(=O)N[C@@H](CSc1ccccc1)[C@H](O)CN1C[C@H]2CCCC[C@H]2C[C@H]1C(=O)NC(C)(C)C` [NELFINAVIR MESYLATE], which Inhibition [1] is on record?
**A.** The Inhibition was 0.71%.

**Q.** And the Inhibition [2]?
**A.** Its Inhibition is 0.96%.

**Q.** What about the Inhibition [3] of the same compound?
**A.** Its Inhibition is -18.17%.

**Q.** With `Br.Br.O=C1CC2(CCCC2)CC(=O)N1CCNCC1COc2ccccc2O1` (stereo not given) as the compound, how does the Inhibition [1] read?
**A.** Its Inhibition is 12.27%.

**Q.** What about the Inhibition [2] of the same compound?
**A.** Its Inhibition is 3.99%.

**Q.** What about the Inhibition [3] of the same compound?
**A.** The Inhibition was -1.27%.

**Q.** Which Inhibition [1] does the source give for `Cl.Nc1nc2ccc(OC(F)(F)F)cc2s1` here?
**A.** The Inhibition was 11.2%.

**Q.** And the Inhibition [2]?
**A.** Its Inhibition is 2.98%.

**Q.** What about the Inhibition [3] of the same compound?
**A.** Its Inhibition is -9.1%.

**Q.** Which results are given for `CCC1(c2ccccc2)C(=O)NCNC1=O` [PRIMIDONE]?
**A.** Inhibition [1]: 7.75%; Inhibition [2]: 2.22%; Inhibition [3]: 0.81%

**Q.** How did the Inhibition [1] turn out when `Cc1ccsc1C(=CCCN1CCC[C@@H](C(=O)O)C1)c1sccc1C.Cl` [TIAGABINE HYDROCHLORIDE] was run?
**A.** The Inhibition was 9.25%.

**Q.** What about the Inhibition [2] of the same compound?
**A.** Its Inhibition is 1.98%.

**Q.** And the Inhibition [3]?
**A.** The Inhibition was -3.18%.

**Q.** With `CN1CCc2cc(Cl)c(O)cc2[C@@H](c2ccccc2)C1.Cl` as the compound, how does the Inhibition [1] read?
**A.** Its Inhibition is 8.81%.

**Q.** What about the Inhibition [2] of the same compound?
**A.** The Inhibition was 1.81%.

**Q.** And the Inhibition [3]?
**A.** The Inhibition was -7.18%.

**Q.** Which results are given for `CC(=O)O.NCc1ccc(S(N)(=O)=O)cc1` [MAFENIDE ACETATE]?
**A.** Inhibition [1]: 13.84%; Inhibition [2]: 0.67%; Inhibition [3]: -7.57%

**Q.** Which results are given for `CC(C)(C)NC(=O)[C@@H]1C[C@@H]2CCCC[C@@H]2CN1C[C@@H](O)[C@H](Cc1ccccc1)NC(=O)[C@H](CC(N)=O)NC(=O)c1ccc2ccccc2n1.CS(=O)(=O)O` [SAQUINAVIR MESYLATE]?
**A.** Inhibition [1]: 4.6%; Inhibition [2]: 4.21%; Inhibition [3]: -6.99%

**Q.** For `O=C([O-])Cc1ccccc1Nc1c(Cl)cccc1Cl.[Na+]` [DICLOFENAC SODIUM], which Inhibition [2] is on record?
**A.** The Inhibition was 5.99%.

**Q.** What about the Inhibition [3] of the same compound?
**A.** The Inhibition was 1.05%.

**Q.** Which results are given for `CC1(C)O[C@@H]2C[C@H]3[C@@H]4CCC5=CC(=O)C=C[C@]5(C)[C@@]4(F)[C@@H](O)C[C@]3(C)[C@]2(C(=O)CO)O1` [TRIAMCINOLONE ACETONIDE]?
**A.** Inhibition [1]: 14.59%; Inhibition [2]: 0.96%; Inhibition [3]: -5.82%

**Q.** For `Cc1cc2c(s1)Nc1ccccc1N=C2N1CCN(C)CC1` [OLANZAPINE], which Inhibition [1] is on record?
**A.** Its Inhibition is 5.81%.

**Q.** What about the Inhibition [2] of the same compound?
**A.** Its Inhibition is -0.3%.

**Q.** And the Inhibition [3]?
**A.** The Inhibition was -5.37%.

**Q.** Which Inhibition [1] does the source give for `CCOC(=O)C1=C(C)NC(C)=C(C(=O)OC)C1c1cccc(Cl)c1Cl` (stereo not given) [FELODIPINE] here?
**A.** The Inhibition was 7.48%.

**Q.** And the Inhibition [2]?
**A.** Its Inhibition is 1.71%.

**Q.** And the Inhibition [3]?
**A.** Its Inhibition is -9.45%.

**Q.** What does the source list for `O=C1[C@H](CC[C@H](O)c2ccc(F)cc2)[C@@H](c2ccc(O)cc2)N1c1ccc(F)cc1` [EZETIMIBE]?
**A.** Inhibition [1]: 2.21%; Inhibition [2]: -1%; Inhibition [3]: -1.78%

**Q.** Which Inhibition [1] does the source give for `OCc1cc(C(O)CNCCCCCCOCCCCc2ccccc2)ccc1O` (stereo not given) [SALMETEROL] here?
**A.** Its Inhibition is 16.35%.

**Q.** And the Inhibition [2]?
**A.** Its Inhibition is 5.42%.

**Q.** What about the Inhibition [3] of the same compound?
**A.** Its Inhibition is -8.37%.

**Q.** For `CN(C/C=C/C#CC(C)(C)C)Cc1cccc2ccccc12.Cl` [TERBINAFINE HYDROCHLORIDE], which Inhibition [1] is on record?
**A.** Its Inhibition is 11.69%.

**Q.** What about the Inhibition [2] of the same compound?
**A.** The Inhibition was 32.9%.

**Q.** What about the Inhibition [3] of the same compound?
**A.** The Inhibition was 35.41%.

**Q.** How did the Inhibition [1] turn out when `CC(N)C12CC3CC(CC(C3)C1)C2.Cl` (stereo not given) [RIMANTADINE HYDROCHLORIDE] was run?
**A.** The Inhibition was 8.19%.

**Q.** What about the Inhibition [2] of the same compound?
**A.** The Inhibition was 2.89%.

**Q.** What about the Inhibition [3] of the same compound?
**A.** The Inhibition was -3.72%.

**Q.** What does the source list for `C[C@H](N[C@@H](CCc1ccccc1)C(=O)O)C(=O)N1CCC[C@H]1C(=O)O` [ENALAPRILAT ANHYDROUS]?
**A.** Inhibition [1]: 8.45%; Inhibition [2]: 2.99%; Inhibition [3]: 1.01%
